Data from PubChem BioAssay AID827 (SRMLSC, 2007).
Out of some 140,000 compounds screened, about 1,700 (1.2%) were called active. Only a selection was taken, and actives are over-represented in it overall. Unmarked numbers belong to inactive results.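 How the source made its calls: active means viability at or below a set limit, 4 SD under the median of all tested compounds (cut at about 3.7% in these data); inactive means the rest.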

Test: growth suppression of PTEN-null HCT116, primary screen, cell-based, CellTiter-Glo (AID 827);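 further: PTEN knockout HCT116 line with beta catenin targeted HCT116 as companion control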
Conditions: 60 h, at 10 µM, hits give low values

In order of falling viability:
1. Cc1ccc(/C=N\n2c(-c3ccccc3)n[nH]c2=S)s1  109%
2. C=CCc1cccc2cc(C(=O)OCC)c(=O)oc12  104%
3. Cc1nc2ccccc2cc1O  103%
4. Cn1cc(C(=O)NCc2ccccc2F)cn1  102%
5. CCOC(=O)c1ccc(N/C(=N/S(=O)(=O)c2ccccc2)c2ccccc2)cc1  102%
6. O=C(CN1C(=O)NC2(CCCCCC2)C1=O)NCc1cccs1  102%
7. CC(C)n1c(C(O)c2ccccc2)nc2ccccc21 (stereo not drawn)  101%
8. O=C(NCCOCc1ccc(Cl)cc1)c1ncn[nH]1  101%
9. Cc1ccc(C(CC(=O)O)Nc2nc(N3CCCCC3)nc(N3CCCCC3)n2)cc1 (stereo not drawn)  99.5%
10. COc1ccc(/C=C(/NC(=O)c2ccc(C)cc2)c2nc3ccccc3[nH]2)cc1OC  99.4%
11. CCc1ccc(NC(=O)c2ccc(Cn3cc([N+](=O)[O-])cn3)cc2)cc1  99%
12. CC(=O)OC(C)C[N+](C)(C)C (stereo not drawn)  98.9%
13. Cc1noc(COc2ccccc2OCC(O)CNC(C)(C)C)n1 (stereo not drawn)  98.8%
14. COc1cc(/C=N\NC(=O)CNC(=O)c2cccc([N+](=O)[O-])c2)ccc1O  98.5%
15. CCCCC(C(=O)OCC(=O)c1ccc(OC)cc1)N1C(=O)c2ccccc2C1=O (stereo not drawn)  97.5%
16. O=C(CCC(=O)c1cccs1)NCc1ccccc1  97.4%
17. O=C(Nc1ccc2c(c1)OCCO2)c1cnccn1  97.3%
18. Cc1cc(C)c2c(n1)sc1c(=O)n(-c3ccccc3)c(=O)[nH]c12  97.1%
19. CC(=O)NC1C(OCc2ccccc2)OC(COC(C)=O)C(OC(C)=O)C1OC(C)=O (stereo not drawn)  96.9%
20. NS(=O)(=O)c1ccc(CCNC(=S)Nc2ccc(S(N)(=O)=O)cc2)cc1  96.8%
21. Cc1cc(C(=O)COC(=O)CNC(=O)c2ccc(F)cc2)c(C)n1Cc1ccco1  96.4%
22. COc1ccc(CCC(=O)OCC(=O)Nc2ccc(C)c(S(=O)(=O)N(C)C)c2)cc1  96.3%
23. CC1CCN(C(=S)NC2CC3CCC2C3)CC1 (stereo not drawn)  95.9%
24. Cc1cccc(C(=O)OCC(=O)Nc2sc3c(c2C#N)CCC3)c1  95.8%
25. NC1=C([N+](=O)[O-])C(c2ccccc2)C2=C(CCCC2=O)O1 (stereo not drawn)  95.7%
26. Cc1nn(C)c(C(=O)NNC(=S)NC2CCCCC2)c1Cl  95.4%
27. CCc1ccccc1NC(=O)CN(C)C(=O)COc1ccc(C)nc1[N+](=O)[O-]  95.3%
28. COc1ccc(/C(N)=N/OC(=O)CCCc2ccccc2)cc1  94.9%
29. COc1ccc(C(=O)CSc2nnc(NC(=O)C3CC(=O)N(c4cccc(OC)c4)C3)s2)cc1 (stereo not drawn)  94.8%
30. CC(C)(C)c1ccc(C(=O)CSc2ncn[nH]2)cc1  94.8%
31. O=C(Nc1ccc2c(c1)OCCO2)c1ccncc1  94.3%
32. COC(=O)c1cc(C(=O)N(Cc2ccccc2)c2ccccn2)cc([N+](=O)[O-])c1  94.2%
33. Oc1ccc(Cl)cc1/C=N/c1nc2ccccc2[nH]1  93.9%
34. Cc1ccc(C(=O)/C=C/Nc2ccc(S(=O)(=O)Nc3onc(C)c3C)cc2)cc1  92.7%
35. Cc1ccc(C)c(NC(=S)NCC(c2cccnc2)N2CCOCC2)c1 (stereo not drawn)  92.3%
36. O=C(COC(=O)/C(=C/c1cccs1)c1cccs1)NCc1ccccc1Cl  91.8%
37. N#CCSc1nc2ccccc2c(=O)n1-c1ccccc1  90.5%
38. Cc1cccc(NC(=O)CSc2nc3[nH]ncc3c(=O)[nH]2)c1  90.2%
39. Cc1[nH]n(-c2cccc(Cl)c2)c(=O)c1/C=N/n1c(C)nc2ccccc2c1=O  89.2%
40. COc1cccc2cc(C(=O)N3CCN(C(=O)c4ccccc4)CC3)c(=O)oc12  87.7%
41. CC(C)(C)C1CCC(OC(=O)CCC(=O)Nc2ccccc2)CC1 (stereo not drawn)  87%
42. O=C(Nc1c2c(nc3ccccc13)CCCC2)c1ccccc1Br  86.9%
43. COc1cccc(NC(=O)c2ccc(Cn3cc([N+](=O)[O-])cn3)o2)c1  86.8%
44. O=[N+]([O-])c1cccc(S(=O)(=O)N2CCCCCC2)c1  86.5%
45. Cc1noc(C)c1COC(=O)c1cc2ccccc2cc1O  86.5%
46. CSc1nc(N)c(C#N)c(-c2ccccc2Cl)c1C#N  86.3%
47. COc1cccc2c1CCC(NC(C)=O)C2=O (stereo not drawn)  86%
48. Cc1ccc(C)c2[nH]c(=O)c(CCNC(=O)c3cccs3)cc12  85.5%
49. Cc1ccc(-n2c(SCC(=O)N/N=C/C=C/c3ccccc3[N+](=O)[O-])nc3ccccc3c2=O)cc1  85.4%
50. Cc1ccc(C)c(NC(CC(=O)c2ccccc2)C(=O)OCC(=O)c2cccs2)c1 (stereo not drawn)  85%
51. Cc1ccc(CN2C(=O)N/C(=C/c3cc(C)n(-c4ccccn4)c3C)C2=O)cc1  84.5%
52. N=C1C(=O)OCC1c1ccccc1NC(=O)CN1CCCCC1 (stereo not drawn)  83.9%
53. O=C(/C=C/c1ccccc1)c1ccccc1O  83.3%
54. O=C(c1c(Cl)nc2sccn12)N1CCCc2ccccc21  81.7%
55. CCc1nnc(NC(=O)[C@@H](NC(=O)c2cccc(C)c2)C(C)C)s1  80.8%
56. Cc1cc(OCCCC(=O)NCCN2C(=O)S/C(=C\c3cccnc3)C2=O)ccc1Cl  78.4%
57. COc1cccc(/C=N/NC(=O)c2cccc([N+](=O)[O-])c2)c1OS(=O)(=O)c1ccc(C)cc1  71.7%
58. Cc1ccc(Oc2cc(NC(=O)CCCn3nc(C)c([N+](=O)[O-])c3C)cc([N+](=O)[O-])c2)cc1  71.1%
59. CCC(C)NCCOCCOc1ccc(Br)cc1C (stereo not drawn)  71%
60. COC(=O)N/N=C/c1ccc(-c2ccc(Cl)c(Cl)c2)o1  68.4%
61. CC(=O)c1c(C)[nH]c(C(=O)OCC(=O)Nc2sc3c(c2C#N)CCCC3)c1C  66.9%
62. O=C(Nc1ccccc1)c1cc2ccccc2[nH]1  66.4%
63. O=C(NCCc1ccccc1)C1CCC(Cn2c(=O)c3ccccc3n(Cc3cccnc3)c2=O)CC1 (stereo not drawn)  63.7%
64. Cn1cc(/C=C/c2nc3ccccc3c(=O)n2-c2cccc([N+](=O)[O-])c2)c2ccccc21  62.3%
65. C=CCNC(=O)c1ccccc1NC(=O)c1ccc(Cl)c(S(=O)(=O)Nc2cccc(C)c2C)c1  55.4%
66. N=c1c2c(-c3ccccc3)c(-c3ccccc3)oc2ncn1Cc1ccco1  54.2%
67. OCCCN1c2ccccc2Nc2nnc(-c3ccccc3)cc21  53.1%
68. Cc1[nH]n(-c2ccc(Cl)cc2)c(=O)c1/C=N/n1c(C)nc2ccccc2c1=O  33.6%
69. CCCC(O)(CCC)C(=O)NN(C(=O)CCl)c1cccc(C)c1  32.7%
70. CC(NC(=O)c1cccc2ccccc12)c1ccc2c(c1)CCCC2 (stereo not drawn)  25.1%
71. O=C(CCCN1C(=O)/C(=C/c2ccco2)SC1=S)Nc1ccccc1  24%
72. CCOC(=O)c1ccccc1NS(=O)(=O)c1ccc(OC)cc1  15.6%
73. S=c1[nH]nc(-c2cccnc2)n1/N=C/C(Cl)=C\c1ccccc1  8.01%
74. Cc1nc(-c2ccccc2)sc1C(=O)/C=C/c1ccccc1  6.16%
75. N#C/C(=C(/O)COC(=O)COc1ccc(Cl)cc1)c1nc2ccccc2[nH]1  5.27%
76. c1ccc2c(c1)CSc1sccc1C2=C1CCNCC1  4.26%

For `CC(C[N+](C)(C)C)OC(N)=O` (stereo not drawn), the viability was 1.03% (active).
In the case of `Cc1coc2c(O)cc3c(c12)OC1(N2CCCCC2)C(=O)NCCCC31` (stereo not drawn), the viability is reported as 2.96% (active).
For `Cn1cc([N+](=O)[O-])c(C(=O)Nc2cnn(Cc3ccc(F)cc3)c2)n1`, the viability was 3.56% (active).
With `Cn1cc([N+](=O)[O-])c(C(=O)Nc2ccc3c(c2)OCCO3)n1` the viability was 3.52% (active).
For `CSc1nc2ccccc2cc1/C=C(\C#N)c1ccc(Cl)cc1Cl`, the viability was 3.51% (active).
In the case of `COc1cccc2cc(C(=O)N(C)C)c(=O)oc12`, the viability is reported as 1.64% (active).
In the case of `CC(Nc1nc(N2CCCC2)nc2ccccc12)c1ccccc1` (stereo not drawn), the viability is reported as 2.77% (active).
With `CCCCCCc1cc2cc(-c3nnc(-c4ccccc4)o3)c(=O)oc2cc1O` the viability was 1.84% (active).
With `O=C(/C(=C/c1cccc(Cl)c1)c1nc2ccccc2[nH]1)c1ccccc1` the viability was 1.59% (active).
With `CC(C)(C)CC(C)(C)NCC(O)COCCOc1ccc(Br)cc1` (stereo not drawn) the viability was 1.74% (active).
For `O=C(NNc1c2ccccc2nc2ccccc12)c1cc2ccccc2cc1O`, the viability was 2.39% (active).
In the case of `CCn1c(/C=C/c2ccc([N+](=O)[O-])o2)nc2ccccc2c1=O`, the viability is reported as 2.45% (active).
In the case of `C/C(O)=C\c1nc(=O)c2c(C)cc(C)nc2n1-c1ccccc1`, the viability is reported as 2.19% (active).
In the case of `CCOC(=O)C1=C(c2ccc(OC)cc2)C(=O)c2ccccc2C1=O`, the viability is reported as 1.48% (active).
With `N=c1c2c(-c3ccccc3)c(-c3ccccc3)n(Cc3ccccc3)c2ncn1CCCO` the viability was 1.76% (active).
For `Cc1[nH]c(=O)c(C(=O)/C=C/c2ccccc2)c2c1CCCC2`, the viability was 1.81% (active).
For `O=C(/C=C/Sc1ncn[nH]1)c1ccc(Cl)cc1`, the viability was 2.52% (active).
For `Cc1cc(-c2n[nH]c(=S)n2/N=C/C(Br)=C/c2ccccc2)n[nH]1`, the viability was 1.39% (active).
In the case of `O=C1/C(=C\c2ccccc2Cl)SC(=S)N1CCC(=O)N1CCCc2ccccc21`, the viability is reported as 2.6% (active).
With `Cc1ccccc1C(CC(=O)c1cccs1)C(C#N)C#N` (stereo not drawn) the viability was 3.71% (active).
In the case of `Cc1[nH]n(-c2ccccc2)c(=O)c1/C=N/NC(=O)c1ccoc1C`, the viability is reported as 3.19% (active).
With `Cc1ccc(-n2[nH]c(C)c(/C=N/NC(=O)c3cccc([N+](=O)[O-])c3)c2=O)cc1C` the viability was 2.5% (active).
